Screens as filed in PubChem.
NSD2 HMT inh = NSD2 histone methyltransferase inhibitors, primary screen, biochemical, AlphaScreen, single concentration, set 2; Histone-lysine N-methyltransferase NSD2 (Homo sapiens), O96028; NSD2 peptide methylation, 120 min; inhibition, % at 12.5 µM; 310,000 compounds, 0.54% hits; AID 743445, 2014; in the data active = inhibition above about 50%
CASP6 VEID inh = human caspase-6 inhibitors, primary screen, biochemical, VEID-R110 fluorescence, single point, set 2. AID 686996, 2013. inhibition, % at 12.5 µM. 350,000 compounds, 0.53% hits. purified caspase-6, Z-VEID-R110 cleavage fluorescence. P55212;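 active = mean inhibition across replicates at least about 35%, with every replicate also reaching that limit, limit read from the data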;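 also: 0% = median of neutral control wells and 100% = no fluorescence left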
Target sequence (P55212 24-179 limits assumed): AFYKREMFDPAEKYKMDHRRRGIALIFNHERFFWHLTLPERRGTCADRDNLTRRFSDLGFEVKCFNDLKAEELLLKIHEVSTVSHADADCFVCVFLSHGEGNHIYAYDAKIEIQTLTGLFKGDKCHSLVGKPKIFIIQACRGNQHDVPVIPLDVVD
Target sequence (P55212 194-293 limits assumed): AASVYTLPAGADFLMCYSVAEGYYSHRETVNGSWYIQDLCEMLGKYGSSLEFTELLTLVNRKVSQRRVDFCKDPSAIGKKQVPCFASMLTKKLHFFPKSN
SIRT5 inh = SIRT5 desuccinylase inhibitors, primary screen, biochemical, fluorescence imaging, single point, set 5. NAD-dependent protein deacylase sirtuin-5, mitochondrial (Homo sapiens), Q9NXA8. Purified SirT5, succinyl-peptide AMC, trypsin-coupled fluorescence. inhibition, % at 15 µM. 330,000 compounds, 1.1% hits. AID 652115, 2013; in the data active = inhibition above about 15%
Target sequence (Q9NXA8 whole entry, looked up): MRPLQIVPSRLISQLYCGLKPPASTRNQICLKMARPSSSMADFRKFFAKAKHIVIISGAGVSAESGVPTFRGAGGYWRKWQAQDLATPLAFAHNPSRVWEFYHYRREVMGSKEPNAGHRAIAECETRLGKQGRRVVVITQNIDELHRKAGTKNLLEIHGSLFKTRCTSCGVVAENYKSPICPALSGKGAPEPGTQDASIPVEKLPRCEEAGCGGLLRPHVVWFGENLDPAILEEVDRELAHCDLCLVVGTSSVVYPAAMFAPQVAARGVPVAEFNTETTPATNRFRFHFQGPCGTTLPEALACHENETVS
Numbers without * were called inactive; ! = not active in a repeat. An excerpt weighted towards active compounds, which were near 1.6% of everything screened.

For COCC#Cc1cnc2c(c1)C(=O)N([C@@H](C)CO)C[C@@H](C)[C@@H](CN(C)C(=O)c1ccc(F)cc1)O2 the results were CASP6 VEID inh 0 and SIRT5 inh 31*.
For C[C@H](CO)N1C[C@H](C)[C@@H](CN(C)C(=O)Cc2ccccc2)Oc2cc(C#CC3CCCC3)ccc2S1(=O)=O the results were SIRT5 inh 15*.
C[C@@H]1CCCCO[C@H](CN(C)S(=O)(=O)c2ccc(F)cc2)[C@@H](C)CN([C@H](C)CO)C(=O)c2cc(NS(=O)(=O)c3ccccc3)ccc2O1 was read as CASP6 VEID inh -2 and SIRT5 inh 3.
CC(C)C#Cc1cnc2c(c1)C(=O)N([C@@H](C)CO)C[C@H](C)[C@@H](CN(C)C(=O)Cc1ccccn1)O2 was read as CASP6 VEID inh 4 and SIRT5 inh 17*.
C[C@H]1CN([C@@H](C)CO)S(=O)(=O)c2ccc(C#CC3CC3)cc2O[C@H]1CN(C)C(=O)c1ccccn1 was read as CASP6 VEID inh -1 and SIRT5 inh 30*.
C[C@@H]1CN([C@H](C)CO)S(=O)(=O)c2ccc(C#CC3CCCC3)cc2O[C@H]1CN(C)C was read as CASP6 VEID inh 2 and SIRT5 inh 101*.
Screening Cc1ccc(S(=O)(=O)Nc2ccc3c(c2)C(=O)N([C@@H](C)CO)C[C@H](C)[C@H](CN(C)S(=O)(=O)c2ccc(F)cc2)OCCCC[C@@H](C)O3)cc1 returned CASP6 VEID inh 2 and SIRT5 inh 18*.
Screening C[C@@H]1CN([C@H](C)CO)S(=O)(=O)c2ccc(C#CC3CCCC3)cc2O[C@H]1CN(C)C(=O)Cc1ccccc1 returned CASP6 VEID inh 5 and SIRT5 inh 17*!.
Screening Cc1noc(C)c1S(=O)(=O)Nc1ccc2c(c1)C(=O)N([C@@H](C)CO)C[C@@H](C)[C@H](CN(C)C(=O)NC(C)C)OCCCC[C@H](C)O2 returned CASP6 VEID inh 3 and SIRT5 inh 2.
For COc1ccc(NC(=O)N(C)C[C@H]2Oc3ccc(NC(=O)NC(C)C)cc3C(=O)N([C@@H](C)CO)C[C@@H]2C)cc1 the results were CASP6 VEID inh 1 and SIRT5 inh 10.
`Cc1cc(C(=O)Nc2cccc3c2O[C@@H](CN(C)S(=O)(=O)c2ccc(Cl)cc2)[C@H](C)CN([C@@H](C)CO)C3=O)n(C)n1` gave CASP6 VEID inh 2 and SIRT5 inh -2.
`C[C@H](CO)N1C[C@H](C)[C@@H](CN(C)C(=O)Nc2ccc(F)cc2)OCCCC[C@H](C)Oc2ccc(NS(=O)(=O)c3cn(C)cn3)cc2C1=O` gave CASP6 VEID inh 0 and SIRT5 inh -6.
C[C@H]1CN([C@@H](C)CO)S(=O)(=O)c2ccc(C#CC3CCCC3)cc2O[C@H]1CN(C)C(=O)Nc1cc(F)ccc1F was read as CASP6 VEID inh 2 and SIRT5 inh 0.
`CCC(=O)Nc1ccc2c(c1)OC[C@@H](C)N(C(=O)CC1CC1)C[C@H](C)[C@H](OC)CN(C)C2=O` gave CASP6 VEID inh -1 and SIRT5 inh 1.
COc1ccc(NC(=O)N(C)C[C@H]2Oc3ccc(NS(C)(=O)=O)cc3C(=O)N([C@@H](C)CO)C[C@@H]2C)cc1 was read as CASP6 VEID inh -1 and SIRT5 inh -8.
Screening O=C(N1CCOCC1)[C@@]1(Cc2ccccc2)N=C(c2ccc(OCCCO)cc2)O[C@H]1c1ccccc1 returned CASP6 VEID inh 1 and SIRT5 inh -22.
`COc1ccccc1CNC(=O)C[C@H]1CC[C@@H](NC(C)=O)[C@H](CO)O1` gave CASP6 VEID inh 2 and SIRT5 inh 2.
For CC(C)(C)[S@](=O)N1Cc2cc(C(=O)NCCN3CCCCC3)nc(-c3cccc(-c4cccc(C#N)c4)c3)c2[C@@H]1CCO the results were CASP6 VEID inh -24 and SIRT5 inh 1.
C[C@@H]1CN([C@H](C)CO)C(=O)c2cc(C#Cc3ccccn3)cnc2O[C@@H]1CN(C)C(=O)c1ccccn1 was read as CASP6 VEID inh 1 and SIRT5 inh -1.
Screening Cc1ccc(S(=O)(=O)N(C)C[C@@H]2OCCCC[C@@H](C)Oc3ccc(NS(=O)(=O)c4ccc(F)cc4)cc3C(=O)N([C@@H](C)CO)C[C@@H]2C)cc1 returned CASP6 VEID inh 1 and SIRT5 inh 29*.
CC(C)C#Cc1cnc2c(c1)C(=O)N([C@@H](C)CO)C[C@H](C)[C@H](CN(C)C(=O)c1ccccc1)O2 was read as CASP6 VEID inh 0 and SIRT5 inh 17*.
O=C(/C=C1\OCc2cc(OCc3ccccc3)ccc21)OCc1ccccc1 was read as CASP6 VEID inh 2 and SIRT5 inh -2.
For CC(C)C#Cc1cnc2c(c1)C(=O)N([C@H](C)CO)C[C@@H](C)[C@@H](CN(C)C(=O)Cc1ccccn1)O2 the results were CASP6 VEID inh -1 and SIRT5 inh -1.
For C[C@@H]1CN([C@H](C)CO)S(=O)(=O)c2ccc(C#CC3CCCC3)cc2O[C@H]1CN(C)C(=O)Nc1cc(F)ccc1F the results were CASP6 VEID inh 2 and SIRT5 inh 15*.
For COc1ccc(NC(=O)N(C)C[C@@H]2OCCCC[C@H](C)Oc3ccc(NC(=O)C4CCCCC4)cc3C(=O)N([C@H](C)CO)C[C@H]2C)cc1 the results were CASP6 VEID inh 5 and SIRT5 inh 4.
Cc1noc(C)c1NC(=O)N(C)C[C@H]1OCCCC[C@H](C)Oc2ccc(NC(=O)NC(C)C)cc2C(=O)N([C@@H](C)CO)C[C@@H]1C was read as CASP6 VEID inh -1 and SIRT5 inh -9.
CC(C)NC(=O)N(C)C[C@H]1Oc2ncc(C#CCc3ccccc3)cc2C(=O)N([C@@H](C)CO)C[C@@H]1C was read as CASP6 VEID inh 1 and SIRT5 inh 16*.
O=C(/C=C1\OCc2ccccc21)OCc1ccccc1 was read as NSD2 HMT inh 3, CASP6 VEID inh 17 and SIRT5 inh 15*.
Screening Cc1ccc(S(=O)(=O)Nc2ccc3c(c2)C(=O)N([C@H](C)CO)C[C@@H](C)[C@H](CN(C)S(=O)(=O)c2ccc(F)cc2)OCCCC[C@@H](C)O3)cc1 returned CASP6 VEID inh 1 and SIRT5 inh 14.
For CO[C@H]1CN(C)C(=O)c2ccc(NC(C)=O)cc2OC[C@H](C)N(C(=O)C2CC2)C[C@H]1C the results were CASP6 VEID inh -3 and SIRT5 inh -6.
C[C@H]1CN([C@@H](C)CO)S(=O)(=O)c2ccc(C#CC3CC3)cc2O[C@@H]1CN(C)C(=O)Cc1ccncc1 was read as CASP6 VEID inh -4 and SIRT5 inh 18*.
Screening COc1ccccc1NC(=O)N(C)C[C@H]1Oc2ncc(C#CC(C)C)cc2C(=O)N([C@@H](C)CO)C[C@@H]1C returned CASP6 VEID inh 1 and SIRT5 inh 16*.
COc1ccccc1C#Cc1cnc2c(c1)C(=O)N([C@@H](C)CO)C[C@H](C)[C@@H](CN(C)C)O2 was read as CASP6 VEID inh 2 and SIRT5 inh 31*.
For COc1ccc2c3c([nH]c2c1)[C@H](CO)N(Cc1nccs1)CC31CN(Cc2cccnc2)C1 the results were CASP6 VEID inh -1 and SIRT5 inh 4.
